Measurements from PubChem BioAssay (Tox21).
Records with an inconclusive call do not appear. The source made the active and inactive calls. Unless noted, calls come from the whole dose curve; as a rule, active = well fitted curve in the direction sought with a large enough effect in the repeat runs; inconclusive = weak or mixed curves; inactive = no such curve, though single readings can be large; an effect the other way counts as inactive or inconclusive.

Key:
[1] = qHTS assay to identify small molecule antagonists of the estrogen receptor beta (ER-beta) signaling pathway - cell viability counter screen (AID 1259382);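 note: HEK293T cells carrying ER-beta-UAS-bla reporter stimulated with estradiol; series mostly up to about 92 µM; nearly all actives have a fitted effect of over 55% in size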
Procedure, shortened: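 ER-beta-UAS-bla HEK293T cells (2,000/well, 2% charcoal-stripped FBS) were pre-incubated 6 hr at 37C, then given compound plus 1nM final 17-beta-estradiol for 16 hr. Viability was read in the same wells by CellTiter-Glo luminescence after 30 min at room temperature.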

[2] = molecular target: Estrogen receptor (Homo sapiens) (UniProt P03372); assay: qHTS assay to identify small molecule agonists of the estrogen receptor alpha (ER-alpha) signaling pathway in the presence of an antagonist (AID 1259383; calls by dose curve; note: nearly all actives have a fitted effect of over 15% in size; note: potency is the fitted concentration of half-maximal effect; for activation: top concentration of the series differs between compounds)
Procedure, shortened: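 VM7Luc4E2 cells (endogenous full-length ER-alpha, 4×ERE-luciferase) were precultured 5 days in phenol red-free medium with 10% charcoal-stripped FBS, given 10.0nM ICI-182,780 (final), then treated with compounds at 15 concentrations for 22hr at 37C; luminescence read with ONE-Glo.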

[3] = qHTS assay to identify small molecule agonists or antagonists of the thyroid stimulating hormone receptor (TSHR) signaling pathway - wild type cell line counter screen (AID 1259384; calls by dose curve)
Procedure, shortened: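 Wild-type HEK293 cells were plated 18 h at 37 C/5% CO2, pin-dosed with compound plus Ro20-1724 medium, held 30 min at room temperature, then given cAMP-d2 and anti-cAMP-cryptate; fluorescence was read after 1 h. Fifteen concentrations, triplicate.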

[4] = molecular target: Thyrotropin receptor (Homo sapiens) (UniProt P16473); assay: qHTS assay to identify small molecule antagonists of the thyroid stimulating hormone receptor (TSHR) signaling pathway (AID 1259385; calls by dose curve; note: nearly all actives have a fitted effect of over 20% in size)
Procedure, shortened: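 TSHR-HEK293 cells were plated and held 18 h at 37C/5% CO2, then given compound plus Ro20-1724 and stimulated with TSH at 1.5 ng/mL final. After 30 min at room temperature, cAMP was detected with cAMP-d2/anti-cAMP-cryptate (1 h) by fluorescence.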

[5] = qHTS assay to identify small molecule agonists of the estrogen receptor alpha (ER-alpha) signaling pathway in the presence of an antagonist - cell viability counter screen (AID 1259386);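 note: series mostly up to about 92 µM; cells exposed to compounds for 22 h at 37 °C before the viability read; nearly all actives have a fitted effect of over 30% in size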
Procedure, shortened: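 VM7Luc4E2 cells (endogenous full-length ER-alpha, 4×ERE-luciferase) were held 5 days in phenol red-free medium with 10% charcoal-stripped FBS, plated, then given 10.0nM ICI-182,780 and compounds at 15 concentrations for 22hr at 37C; viability read by CellTiter-Fluor fluorescence.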

[6] = qHTS assay to identify small molecule antagonists of the progesterone receptor (PR) signaling pathway - cell viability counter screen (AID 1346798); note: series mostly up to about 92 µM; nearly all actives have a fitted effect of over 50% in size
Procedure, shortened: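 In the same plates used for the beta-lactamase readout, cell viability of compound- and R5020-treated PR-UAS-bla HEK293T cells (16 hr, 37C) was assessed by CellTiter-Glo luminescence.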

[7] = qHTS assay to identify small molecule agonists of the progesterone receptor (PR) signaling pathway - cell viability counter screen (AID 1346799; calls by dose curve; note: nearly all actives have a fitted effect of over 45% in size)
Procedure, shortened: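 Multiplexed viability read: CellTiter-Glo luminescence, 30 min RT, following LiveBLAzer FRET measurement on PR-UAS-bla HEK293T cells exposed to compounds 16 hr.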

[8] = qHTS assay to identify small molecule antagonists of the TGF-beta/Smad signaling pathway - cell viability counter screen (AID 1346824); note: nearly all actives have a fitted effect of over 50% in size
Procedure, shortened: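 SBE-bla HEK 293T cells were plated overnight at 37 C, then given compounds in DMSO plus TGF-beta1 (added as 0.25 ng/mL solution) for 5 hr. After the bla read, CellTiter-Glo was added to the same wells and luminescence read after 30 min at room temperature.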

[9] = qHTS assay to identify small molecule agonists of the TGF-beta/Smad signaling pathway - cell viability counter screen (AID 1346829); note: top concentration of the series differs between compounds; nearly all actives have a fitted effect of over 45% in size
Procedure, shortened: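 Compound-treated SBE-bla HEK 293T cells (5 hr, 37 C) were assessed for viability with CellTiter-Glo in parallel with the reporter read.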

[10] = molecular target: Thyrotropin-releasing hormone receptor (Homo sapiens) (UniProt P34981); assay: qHTS assay to identify small molecule antagonists of the thyrotropin-releasing hormone receptor (TRHR) signaling pathway (AID 1346877; active = well fitted inhibition curve with a large enough effect in the repeat runs, not every such curve was filed as active; note: series mostly up to about 51 µM)
Procedure, shortened: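 TRHR-expressing HEK293 cells were seeded, cultured 18 h at 37 °C, then loaded with calcium dye for 2 h. Compounds were pre-incubated 5 min at room temperature before 1 nM TRH (final) was added, and kinetic fluorescence was recorded for 3 min.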

[11] = molecular target: Thyrotropin-releasing hormone receptor (Homo sapiens) (UniProt P34981); assay: qHTS assay to identify small molecule agonists of the thyrotropin-releasing hormone receptor (TRHR) signaling pathway (AID 1346891; calls by dose curve; note: series mostly up to about 58 µM)
Procedure, shortened: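 Readout was intracellular calcium fluorescence in TRHR-Hek293 cells. Cells were incubated 18 h, dye-loaded 2 h at 37 °C, and treated with compound in agonist mode.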

[12] = Human pregnane X receptor (PXR) small molecule agonists, qHTS cell viability counter screen (AID 1346977); note: nearly all actives have a fitted effect of over 50% in size
Procedure, shortened: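 In each well, the PXR reporter HepG2 line was checked for viability: CellTiter-Fluor reagent added 23hr post-dosing, fluorescence read after 1hr incubation at 37C.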

[13] = Caspase-3/7 induction in HepG2 cells by small molecules, qHTS assay (AID 1346978); note: nearly all actives have a fitted effect of over 15% in size
Procedure, shortened: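 Wild-type HepG2 cells (2,000/well) were settled 5 h at 37 C, 5% CO2, then exposed to compounds in DMSO for 17 h. Caspase-3/7 activity was read by luminescence 30 min after adding Caspase-Glo 3/7 reagent at room temperature.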

[14] = Caspase-3/7 induction in CHO-K1 cells by small molecules, qHTS cell viability counter screen (AID 1346979); note: nearly all actives have a fitted effect of over 35% in size
Procedure, shortened: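 Following a 5hr settling period, CHO-K1 cells at 1,500 per well received DMSO-dissolved compounds. Cell viability was quantified 16hr later by CellTiter-Fluor fluorescence, measured after 1hr with reagent at 37C.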

[15] = Caspase-3/7 induction in CHO-K1 cells by small molecules, qHTS assay (AID 1346980); note: nearly all actives have a fitted effect of over 15% in size
Procedure, shortened: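 Wild-type cells were seeded at 1,500 per well and settled 5 hr at 37 C, 5% CO2, then exposed to DMSO-dissolved compounds for 17 hr. Caspase-Glo 3/7 reagent was added, and luminescence was read after 30min at room temperature.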

[16] = Caspase-3/7 induction in HepG2 cells by small molecules, qHTS cell viability counter screen (AID 1346981); note: series mostly up to about 92 µM; nearly all actives have a fitted effect of over 30% in size
Procedure, shortened: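 Wild-type HepG2 cells (2,000/well) were allowed to settle for 5 hr at 37 C, 5% CO2, then dosed with compounds in DMSO by pin transfer. After 16 hr at 37 C, CellTiter-Fluor was added and fluorescence read 1 hr later.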

[17] = molecular target: Progesterone receptor (Homo sapiens) (UniProt P06401); assay: qHTS assay to identify small molecule agonists of the progesterone receptor (PR) signaling pathway (AID 1346784; calls by dose curve; note: nearly all actives have a fitted effect of over 30% in size)
Procedure, shortened: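 Reporter assay, GripTite PR-UAS-bla HEK 293T cells: 16 hr exposure to DMSO-dissolved compounds at 37C, 5% CO2, in steroid-depleted (2% charcoal-stripped FBS) medium; beta-lactamase measured by FRET fluorescence.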

[18] = qHTS assay to identify small molecule agonists of the TGF-beta/Smad signaling pathway (AID 1346859; active = well fitted activation curve with a large enough effect in the signal ratio in the repeat runs, not every such curve was filed as active; the % refers to the signal ratio; note: series mostly up to about 77 µM)
Procedure, shortened: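 Screening used HEK 293T SBE-bla cells at 4,000/well. Test agents: 5 hr, 37 C. Detection: FRET substrate, 2 hr RT, then excitation 405 nm with emissions at 460 and 530 nm.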

[19] = molecular target: Nuclear receptor subfamily 1 group I member 2 (Homo sapiens) (UniProt O75469); assay: Human pregnane X receptor (PXR) small molecule agonists, qHTS assay (AID 1346982); note: nearly all actives have a fitted effect of over 35% in size; note: potency is the fitted concentration of half-maximal effect
Procedure, shortened: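 PXR-Luc HepG2 cells (CYP3A4 promoter-driven luciferase) were seeded in medium with 5% charcoal-stripped FBS, left 5 hr at 37 C, then exposed to compounds in DMSO for 24 hr. Luminescence was read after ONE-Glo addition.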

[20] = molecular target: Progesterone receptor (Homo sapiens) (UniProt P06401); assay: qHTS assay to identify small molecule antagonists of the progesterone receptor (PR) signaling pathway (AID 1346795; active = well fitted inhibition curve with a large enough effect in the signal ratio in the repeat runs, not every such curve was filed as active; the % refers to the signal ratio)
Procedure, shortened: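 Stimulus R5020 at 1 nM final; cells HEK293T PR-UAS-bla; medium with 2% charcoal-stripped FBS; compound exposure 16 hr at 37C, 5% CO2; detection by FRET beta-lactamase substrate, 2 hr, room temperature.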
% is set by controls: 0 for no effect and ±100 for the full control effect.

Chain of Progesterone receptor (Homo sapiens) (P06401 whole entry, looked up): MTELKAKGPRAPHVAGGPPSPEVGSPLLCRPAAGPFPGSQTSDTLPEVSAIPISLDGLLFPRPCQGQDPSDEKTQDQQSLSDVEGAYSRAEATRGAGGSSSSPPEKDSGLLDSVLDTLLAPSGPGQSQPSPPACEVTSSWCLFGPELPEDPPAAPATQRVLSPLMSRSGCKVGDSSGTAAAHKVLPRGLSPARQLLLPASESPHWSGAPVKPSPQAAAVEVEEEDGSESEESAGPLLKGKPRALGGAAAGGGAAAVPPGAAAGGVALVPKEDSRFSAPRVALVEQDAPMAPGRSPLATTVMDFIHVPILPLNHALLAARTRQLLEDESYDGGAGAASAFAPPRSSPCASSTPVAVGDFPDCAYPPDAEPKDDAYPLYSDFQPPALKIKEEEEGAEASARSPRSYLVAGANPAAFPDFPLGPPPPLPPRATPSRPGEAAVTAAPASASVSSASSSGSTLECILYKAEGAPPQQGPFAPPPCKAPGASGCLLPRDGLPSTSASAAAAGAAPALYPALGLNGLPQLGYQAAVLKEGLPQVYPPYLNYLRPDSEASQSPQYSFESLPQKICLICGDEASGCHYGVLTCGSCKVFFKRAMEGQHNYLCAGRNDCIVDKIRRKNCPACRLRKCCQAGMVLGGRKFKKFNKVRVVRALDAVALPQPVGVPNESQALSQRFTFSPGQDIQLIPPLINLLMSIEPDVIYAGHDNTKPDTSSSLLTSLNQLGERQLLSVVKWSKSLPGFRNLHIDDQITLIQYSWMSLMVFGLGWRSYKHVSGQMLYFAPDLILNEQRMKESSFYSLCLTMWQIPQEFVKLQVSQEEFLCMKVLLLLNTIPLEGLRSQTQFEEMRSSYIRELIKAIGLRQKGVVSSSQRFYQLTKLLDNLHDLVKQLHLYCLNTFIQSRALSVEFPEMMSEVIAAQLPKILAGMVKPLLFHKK
Chain of Thyrotropin receptor (Homo sapiens) (P16473 whole entry, looked up): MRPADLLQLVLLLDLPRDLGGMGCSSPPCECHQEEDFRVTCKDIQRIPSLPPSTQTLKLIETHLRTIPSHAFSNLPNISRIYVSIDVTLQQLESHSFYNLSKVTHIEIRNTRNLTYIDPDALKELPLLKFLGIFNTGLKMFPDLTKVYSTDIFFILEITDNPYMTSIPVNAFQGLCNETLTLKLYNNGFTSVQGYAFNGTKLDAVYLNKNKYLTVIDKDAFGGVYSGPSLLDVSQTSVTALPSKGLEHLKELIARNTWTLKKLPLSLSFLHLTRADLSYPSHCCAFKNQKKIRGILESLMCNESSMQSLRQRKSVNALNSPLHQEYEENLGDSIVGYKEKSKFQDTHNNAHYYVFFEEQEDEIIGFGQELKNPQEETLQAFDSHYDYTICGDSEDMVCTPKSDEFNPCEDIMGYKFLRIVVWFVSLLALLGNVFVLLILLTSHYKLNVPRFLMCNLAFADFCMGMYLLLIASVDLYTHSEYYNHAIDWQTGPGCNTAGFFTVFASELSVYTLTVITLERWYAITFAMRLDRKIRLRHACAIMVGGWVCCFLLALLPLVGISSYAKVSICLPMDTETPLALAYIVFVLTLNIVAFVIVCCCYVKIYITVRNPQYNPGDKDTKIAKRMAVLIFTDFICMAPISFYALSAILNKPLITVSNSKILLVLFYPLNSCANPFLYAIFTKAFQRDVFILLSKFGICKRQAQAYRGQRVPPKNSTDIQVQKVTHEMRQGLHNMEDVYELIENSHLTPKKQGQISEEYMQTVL
Chain of Estrogen receptor (Homo sapiens) (P03372 whole entry, looked up): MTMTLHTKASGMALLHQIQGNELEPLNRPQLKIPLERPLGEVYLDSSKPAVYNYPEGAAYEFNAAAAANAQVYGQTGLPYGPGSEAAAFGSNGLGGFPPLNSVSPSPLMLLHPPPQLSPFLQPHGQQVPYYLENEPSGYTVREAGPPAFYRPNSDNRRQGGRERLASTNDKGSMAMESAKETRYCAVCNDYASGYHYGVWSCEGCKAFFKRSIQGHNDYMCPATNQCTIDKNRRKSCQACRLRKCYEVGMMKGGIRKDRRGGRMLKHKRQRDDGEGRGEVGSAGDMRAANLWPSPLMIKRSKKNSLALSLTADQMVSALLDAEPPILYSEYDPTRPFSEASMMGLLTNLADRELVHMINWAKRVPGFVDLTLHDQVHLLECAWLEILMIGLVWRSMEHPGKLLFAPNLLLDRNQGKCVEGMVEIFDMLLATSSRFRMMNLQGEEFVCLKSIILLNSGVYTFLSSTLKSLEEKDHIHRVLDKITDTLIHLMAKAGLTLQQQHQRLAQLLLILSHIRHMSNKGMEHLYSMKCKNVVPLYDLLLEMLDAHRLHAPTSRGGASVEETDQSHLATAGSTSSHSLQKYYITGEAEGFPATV
Chain of Nuclear receptor subfamily 1 group I member 2 (Homo sapiens) (O75469 whole entry, looked up): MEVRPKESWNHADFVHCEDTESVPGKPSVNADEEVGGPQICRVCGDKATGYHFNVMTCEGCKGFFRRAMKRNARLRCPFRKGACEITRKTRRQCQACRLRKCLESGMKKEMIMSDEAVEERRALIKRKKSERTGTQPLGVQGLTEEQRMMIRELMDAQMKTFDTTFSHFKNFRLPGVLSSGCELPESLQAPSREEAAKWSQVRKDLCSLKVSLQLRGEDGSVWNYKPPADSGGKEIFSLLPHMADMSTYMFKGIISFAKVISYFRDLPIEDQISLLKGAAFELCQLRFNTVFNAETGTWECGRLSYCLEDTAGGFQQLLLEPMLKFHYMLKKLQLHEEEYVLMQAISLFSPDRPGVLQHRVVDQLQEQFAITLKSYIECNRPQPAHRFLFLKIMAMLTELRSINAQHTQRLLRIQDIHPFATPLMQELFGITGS
Chain of Thyrotropin-releasing hormone receptor (Homo sapiens) (P34981 whole entry, looked up): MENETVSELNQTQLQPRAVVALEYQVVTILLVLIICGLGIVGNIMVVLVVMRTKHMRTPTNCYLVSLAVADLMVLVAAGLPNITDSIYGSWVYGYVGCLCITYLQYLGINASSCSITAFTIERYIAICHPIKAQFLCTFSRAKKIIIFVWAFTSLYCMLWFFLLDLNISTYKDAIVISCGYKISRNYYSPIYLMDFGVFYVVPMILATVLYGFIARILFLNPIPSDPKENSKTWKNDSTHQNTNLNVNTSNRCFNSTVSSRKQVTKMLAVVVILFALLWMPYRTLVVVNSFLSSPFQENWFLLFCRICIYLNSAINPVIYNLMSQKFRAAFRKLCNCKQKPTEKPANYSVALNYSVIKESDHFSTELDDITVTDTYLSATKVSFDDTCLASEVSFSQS

O=C=NCC1CCCC(CN=C=O)C1 (centres undefined)
inactive: outcome [1] | Potency [2] | outcome [3] | outcome [4] | outcome [5] | outcome [6] | outcome [7] | outcome [8] | outcome [9] | outcome [10] | outcome [11] | outcome [12] | outcome [13] | Potency [14] | outcome [15] | outcome [16]

CC1=C(C(=O)O)N2C(=O)[C@@H](NC(=O)[C@H](N)C3=CCC=CC3)[C@H]2SC1
inactive: outcome [1] | Potency [2] | outcome [3] | outcome [4] | outcome [5] | Potency [17] | outcome [6] | outcome [7] | outcome [8] | outcome [9] | outcome [18] | outcome [12] | outcome [13] | Potency [14] | outcome [15] | outcome [16] | Potency [19]

C=C(C)c1cccc(C(C)(C)N=C=O)c1
inactive: outcome [1] | Potency [2] | outcome [3] | outcome [4] | outcome [5] | Potency [17] | outcome [6] | outcome [7] | outcome [8] | outcome [9] | outcome [18] | outcome [12] | outcome [13] | Potency [14] | outcome [15] | outcome [16]
active: Potency [19] 4.33 µM

CCCC(=O)OC/C=C(\C)CCC=C(C)C
inactive: outcome [1] | Potency [2] | outcome [3] | outcome [4] | outcome [5] | Potency [17] | Potency [20] | outcome [8] | outcome [9] | outcome [12] | outcome [13] | Potency [14] | outcome [15] | outcome [16] | Potency [19]

COC(=O)CCCCC(=O)O
inactive: outcome [1] | Potency [2] | outcome [3] | outcome [4] | outcome [5] | Potency [17] | Potency [20] | outcome [7] | outcome [8] | outcome [9] | outcome [18] | outcome [12] | outcome [13] | Potency [14] | outcome [15] | outcome [16] | Potency [19]

CC(C)CO
inactive: outcome [1] | Potency [2] | outcome [3] | outcome [4] | outcome [5] | outcome [7] | outcome [8] | outcome [9] | outcome [10] | outcome [11] | outcome [12] | outcome [13] | Potency [14] | outcome [15] | outcome [16] | Potency [19]

N#Cc1ccccc1O
inactive: outcome [1] | Potency [2] | outcome [3] | outcome [4] | outcome [5] | Potency [17] | Potency [20] | outcome [7] | outcome [8] | outcome [9] | outcome [18] | outcome [10] | outcome [11] | outcome [12] | outcome [13] | Potency [14] | outcome [15] | outcome [16] | Potency [19]

COc1cc2c(cc1OC)C(=O)C(CC1CCN(Cc3ccccc3)CC1)C2 (centres undefined)
inactive: outcome [1] | Potency [2] | outcome [3] | outcome [4] | Potency [17] | Potency [20] | outcome [6] | outcome [7] | outcome [8] | outcome [9] | outcome [10] | outcome [11] | outcome [13] | Potency [14] | outcome [15] | outcome [16] | Potency [19]

CCCCCCCCCCCCCCCCCCOCCO
inactive: activity change, negative = cytotoxicity [1] 4.32% [at 19 µM] | activation [2] -1.02% [at 19 µM] | cAMP activity change [3] -0.284% [at 18.9 µM] | activity change, negative = inhibition [4] -0.175% [at 19 µM] | activity change, negative = cytotoxicity [5] 0.983% [at 19 µM] | activation [17] 3.24% [at 19 µM] | activity change, negative = inhibition [20] -1.49% [at 18.9 µM] | viability change, negative = cytotoxic [8] -1.95% [at 15.8 µM] | activity change, negative = cytotoxicity [9] -6.94% [at 15.8 µM] | activity, negative = inhibition [10] 2.83% [at 10.5 µM] | activation [11] -0.279% [at 11.8 µM] | activity change, negative = cytotoxicity [12] 5.85% [at 19 µM] | caspase activation [13] 0.0407% [at 19 µM] | activity change, negative = cytotoxicity [14] -0.155% [at 19 µM] | caspase-3/7 activation [15] -1.25% [at 19 µM] | activity change, negative = cytotoxicity [16] 7.52% [at 19 µM] | activation [19] 0.259% [at 19 µM]

Cc1ccc2c(c1)C(=O)c1ccccc1C2=O
active: Potency [2] 3.84 µM | Potency [19] 15.3 µM
inactive: outcome [1] | outcome [3] | outcome [4] | outcome [5] | Potency [17] | Potency [20] | outcome [8] | outcome [9] | outcome [18] | outcome [10] | outcome [11] | outcome [12] | outcome [13] | Potency [14] | outcome [15] | outcome [16]

CC(C)Nc1ccccc1
inactive: outcome [1] | Potency [2] | outcome [3] | outcome [4] | outcome [5] | Potency [17] | Potency [20] | outcome [7] | outcome [8] | outcome [9] | outcome [10] | outcome [11] | outcome [12] | outcome [13] | Potency [14] | outcome [15] | outcome [16] | Potency [19]

C[Si]1(C)O[Si](C)(C)O[Si](C)(C)O[Si](C)(C)O[Si](C)(C)O1
inactive: outcome [1] | Potency [2] | outcome [3] | outcome [4] | outcome [5] | Potency [17] | outcome [7] | outcome [8] | outcome [9] | outcome [18] | outcome [10] | outcome [11] | outcome [12] | outcome [13] | Potency [14] | outcome [15] | outcome [16] | Potency [19]

Cc1ccc(N)cc1S(=O)(=O)O
inactive: outcome [1] | Potency [2] | outcome [3] | outcome [4] | outcome [5] | Potency [17] | Potency [20] | outcome [7] | outcome [8] | outcome [9] | outcome [18] | outcome [12] | outcome [13] | Potency [14] | outcome [15] | outcome [16]
active: Potency [19] 61.1 µM

Cc1c(Cl)cccc1Cl
inactive: outcome [1] | Potency [2] | outcome [3] | outcome [4] | outcome [5] | Potency [17] | Potency [20] | outcome [8] | outcome [9] | outcome [18] | outcome [12] | outcome [13] | Potency [14] | outcome [15] | outcome [16] | Potency [19]

O=C1CCC(=O)N1Cl
inactive: outcome [1] | Potency [2] | outcome [3] | outcome [4] | outcome [5] | Potency [20] | outcome [6] | outcome [8] | outcome [9] | outcome [18] | outcome [12] | outcome [13] | Potency [14] | outcome [15] | outcome [16] | Potency [19]
